In PubChem BioAssay (Tox21):
Where “and” joins values, the source holds several entries; their conditions need not be identical. Equal values may be shown once. Inconclusive results are not listed. Entries that show only a call come without a potency. More than one record can exist for a structure, and the calls need not agree. Calls of active or inactive are those of the source. Unless noted, calls follow the shape of the dose curve; as a rule, active = well fitted curve in the direction sought with a large enough effect in the repeat runs; inconclusive = weak or mixed curves; inactive = no such curve, though single readings can be large; an effect the other way counts as inactive or inconclusive.

Tests used:
[1] = qHTS assay to identify small molecule agonists of the sonic hedgehog signaling (Shh) pathway (AID 1259368; calls by dose curve;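 also: NIH/3T3-derived 3T3Gli1-Luc cells carrying a stable Gli1-driven firefly luciferase reporter; series mostly up to about 92 µM; nearly all actives have a fitted effect of over 15% in size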)
Method in brief: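 Read-out: firefly luciferase luminescence from a Gli1 response element reporter stably integrated in NIH/3T3-derived 3T3Gli1-Luc cells, measured 30 min at room temperature after reagent addition. Compound exposure lasted 24 hr at 37 C, 5% CO2.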

[2] = molecular target: Estrogen receptor beta (Homo sapiens) (UniProt Q92731); assay: qHTS assay to identify small molecule agonists of the estrogen receptor beta (ER-beta) signaling pathway (AID 1259377; active = well fitted activation curve with a large enough effect in the signal ratio in the repeat runs, not every such curve was filed as active; the % refers to the signal ratio; also: potency is read from the fitted curve at half-maximal effect)
Method in brief: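 Measured by fluorescence intensity from a B/G FRET beta-lactamase substrate (2 h, room temperature) in ER-beta-UAS-bla HEK293T cells treated with DMSO-dissolved compounds for 16 hr at 37C and 5% CO2.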

[3] = molecular target: Estrogen receptor beta (Homo sapiens) (UniProt Q92731); assay: qHTS assay to identify small molecule antagonists of the estrogen receptor beta (ER-beta) signaling pathway (AID 1259378; active = well fitted inhibition curve with a large enough effect in the signal ratio in the repeat runs, not every such curve was filed as active; the % refers to the signal ratio; also: potency is read from the fitted curve at half-maximal effect)
Method in brief: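 ER-beta-UAS-bla HEK293T cells in 2% charcoal-stripped FBS medium treated with compound plus 1nM final 17-beta-estradiol for 16 hr at 37C. Beta-lactamase reporter read by FRET substrate fluorescence after 2 hours at room temperature.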

[4] = qHTS assay to identify small molecule agonists of the androgen receptor (AR) signaling pathway in the presence of an antagonist - cell viability counter screen (AID 1259379); also: nearly all actives have a fitted effect of over 25% in size; also: potency is read from the fitted curve at half-maximal effect
Method in brief: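 Viability counter screen: CellTiter-Fluor fluorescence, measured in the same wells as the luciferase read-out. MDA-kb2 cells, 3,000/well, with nilutamide at 3.0uM final and compounds at 15 concentrations, 16 hr at 37C, 0% CO2.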

[5] = qHTS assay to identify small molecule antagonists of the estrogen receptor beta (ER-beta) signaling pathway - cell viability counter screen (AID 1259382); also: nearly all actives have a fitted effect of over 55% in size; also: potency is read from the fitted curve at half-maximal effect
Method in brief: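 Luminescent ATP read-out (CellTiter-Glo, 30 min, RT) taken in the same wells as the bla reporter assay. HEK293T ER-beta-UAS-bla cells in 2% charcoal-stripped FBS were exposed to compounds with 1nM E2 for 16 hr at 37C.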

[6] = molecular target: Estrogen receptor (Homo sapiens) (UniProt P03372); assay: qHTS assay to identify small molecule agonists of the estrogen receptor alpha (ER-alpha) signaling pathway in the presence of an antagonist (AID 1259383; calls by dose curve; also: nearly all actives have a fitted effect of over 15% in size; also: potency is read from the fitted curve at half-maximal effect; as to activation: top concentration of the series differs between compounds)
Method in brief: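 Luciferase luminescence (ONE-Glo, 30min at room temperature) measured in VM7Luc4E2 cells after 22hr compound exposure at 15 concentrations, with 10.0nM ICI-182,780 final present; cells express endogenous ER-alpha and carry four EREs upstream of luciferase.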

[7] = qHTS assay to identify small molecule agonists or antagonists of the thyroid stimulating hormone receptor (TSHR) signaling pathway - wild type cell line counter screen (AID 1259384; calls by dose curve)
Method in brief: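 Wild-type Hek293 cells, 800/well, 18 h at 37C, then compound with Ro20-1724 for 30 min RT. cAMP by HTRF (cAMP-d2/anti-cAMP cryptate), 1 h RT, fluorescence read. 15 concentrations, triplicates.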

[8] = molecular target: Thyrotropin receptor (Homo sapiens) (UniProt P16473); assay: qHTS assay to identify small molecule antagonists of the thyroid stimulating hormone receptor (TSHR) signaling pathway (AID 1259385; calls by dose curve; also: nearly all actives have a fitted effect of over 20% in size)
Method in brief: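 TSHR-HEK293 cells (800/well) plated 18 h, then compounds with Ro20-1724 and TSH at 1.5 ng/mL final, 30 min at room temperature. cAMP quantified by HTRF (cAMP-d2/anti-cAMP-cryptate, 1 h); 15 concentrations in triplicate.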

[9] = qHTS assay to identify small molecule agonists of the estrogen receptor alpha (ER-alpha) signaling pathway in the presence of an antagonist - cell viability counter screen (AID 1259386);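 also: cells exposed to compounds for 22 h at 37 °C before the viability read; nearly all actives have a fitted effect of over 30% in size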; also: potency is read from the fitted curve at half-maximal effect
Method in brief: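 Read-out: CellTiter-Fluor fluorescence after 1hr reagent incubation, measured in the same wells as the luciferase readout. VM7Luc4E2 cells were exposed to 15 compound concentrations with 10.0nM ICI-182,780 for 22hr at 37C.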

[10] = molecular target: Progesterone receptor (Homo sapiens) (UniProt P06401); assay: qHTS assay to identify small molecule agonists of the progesterone receptor (PR) signaling pathway (AID 1346784; calls by dose curve; also: nearly all actives have a fitted effect of over 30% in size; also: potency is read from the fitted curve at half-maximal effect)
Method in brief: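 The screen uses PR-UAS-bla HEK 293T cells in charcoal-stripped serum (2%). Compounds are applied for 16 hr at 37C after a 6 hr pre-incubation, and reporter activity is detected with a FRET beta-lactamase substrate after 2 hr at room temperature.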

[11] = molecular target: Progesterone receptor (Homo sapiens) (UniProt P06401); assay: qHTS assay to identify small molecule antagonists of the progesterone receptor (PR) signaling pathway (AID 1346795; active = well fitted inhibition curve with a large enough effect in the signal ratio in the repeat runs, not every such curve was filed as active; the % refers to the signal ratio; also: potency is read from the fitted curve at half-maximal effect)
Method in brief: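 After 6 hr plating at 37C in 2% stripped-serum medium, PR-UAS-bla HEK293T cells got compounds, then 1 nM R5020. Sixteen hours later, LiveBLAzer substrate was applied for 2 hr at room temperature and fluorescence was recorded.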

[12] = qHTS assay to identify small molecule antagonists of the progesterone receptor (PR) signaling pathway - cell viability counter screen (AID 1346798); also: nearly all actives have a fitted effect of over 50% in size; also: potency is read from the fitted curve at half-maximal effect
Method in brief: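 Viability was determined by ATP-based luminescence (CellTiter-Glo) in PR-UAS-bla HEK293T cells cultured in 2% charcoal-stripped serum and incubated 16 hr with compounds under R5020 stimulation.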

[13] = qHTS assay to identify small molecule agonists of the progesterone receptor (PR) signaling pathway - cell viability counter screen (AID 1346799; calls by dose curve; also: nearly all actives have a fitted effect of over 45% in size; also: potency is read from the fitted curve at half-maximal effect)
Method in brief: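 Viability was scored by ATP luminescence (CellTiter-Glo, 30 min, room temperature) in the same wells used for the reporter readout, after 16 hr compound exposure of PR-UAS-bla HEK293T cells.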

[14] = qHTS assay to identify small molecule agonists of the TGF-beta/Smad signaling pathway - cell viability counter screen (AID 1346829); also: top concentration of the series differs between compounds; nearly all actives have a fitted effect of over 45% in size
Method in brief: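 Same-well cytotoxicity: CellTiter-Glo added after the 2 hr room-temperature beta-lactamase substrate step, luminescence measured 30 min later; cells had 5 hr of compound at 37 C.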

[15] = qHTS assay to identify small molecule agonists of the TGF-beta/Smad signaling pathway (AID 1346859; active = well fitted activation curve with a large enough effect in the signal ratio in the repeat runs, not every such curve was filed as active; the % refers to the signal ratio; also: series mostly up to about 77 µM)
Method in brief: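 Dual-wavelength fluorescence (460/530 nm emission) quantified beta-lactamase expression under the Smad binding element in HEK 293T cells following 5 hr compound treatment at 37 C.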

[16] = qHTS assay to identify small molecule agonists of the estrogen receptor beta (ER-beta) signaling pathway - cell viability counter screen (AID 1259380); also: nearly all actives have a fitted effect of over 30% in size; also: potency is read from the fitted curve at half-maximal effect
Method in brief: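 Luminescence read-out (CellTiter-Glo, 30 min, room temp) taken in the same wells as the beta-lactamase reporter assay; ER-beta-UAS-bla HEK293T cells exposed to DMSO-dissolved compounds for 16 hr at 37C in 2% charcoal-stripped FBS medium.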

[17] = molecular target: Thyrotropin-releasing hormone receptor (Homo sapiens) (UniProt P34981); assay: qHTS assay to identify small molecule antagonists of the thyrotropin-releasing hormone receptor (TRHR) signaling pathway (AID 1346877; active = well fitted inhibition curve with a large enough effect in the repeat runs, not every such curve was filed as active; also: series mostly up to about 51 µM)
Method in brief: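 HEK293/TRHR cells, 18 h, 37 °C; Ca2+ dye 2 h; cpd 5 min RT; TRH 1 nM final; fluorescence read 3 min, 1 s intervals; 15 concs, triplicate.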

[18] = qHTS assay to identify small molecule antagonists of the TGF-beta/Smad signaling pathway - cell viability counter screen (AID 1346824); also: nearly all actives have a fitted effect of over 50% in size
Method in brief: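 SBE-bla HEK 293T cells, incubated overnight, then compound plus 0.25 ng/mL TGF-beta1 (stock added) for 5 hr at 37 C. Viability was read in the same wells by CellTiter-Glo luminescence after 30 min at room temperature.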

[19] = molecular target: Androgen receptor (Homo sapiens) (UniProt P10275); assay: qHTS assay to identify small molecule agonists of the androgen receptor (AR) signaling pathway in the presence of an antagonist (AID 1259381; calls by dose curve; also: nearly all actives have a fitted effect of over 15% in size)
Method in brief: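 Luciferase read-out (ONE-Glo, 30min room temperature) in MDA-kb2 MMTV-reporter cells; agonist mode run in presence of AR antagonist nilutamide, 3.0uM final. Compounds tested as 15-point series, 16hr exposure at 37C, 0% CO2.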

Estrogen receptor (Homo sapiens), sequence (P03372 whole entry, looked up): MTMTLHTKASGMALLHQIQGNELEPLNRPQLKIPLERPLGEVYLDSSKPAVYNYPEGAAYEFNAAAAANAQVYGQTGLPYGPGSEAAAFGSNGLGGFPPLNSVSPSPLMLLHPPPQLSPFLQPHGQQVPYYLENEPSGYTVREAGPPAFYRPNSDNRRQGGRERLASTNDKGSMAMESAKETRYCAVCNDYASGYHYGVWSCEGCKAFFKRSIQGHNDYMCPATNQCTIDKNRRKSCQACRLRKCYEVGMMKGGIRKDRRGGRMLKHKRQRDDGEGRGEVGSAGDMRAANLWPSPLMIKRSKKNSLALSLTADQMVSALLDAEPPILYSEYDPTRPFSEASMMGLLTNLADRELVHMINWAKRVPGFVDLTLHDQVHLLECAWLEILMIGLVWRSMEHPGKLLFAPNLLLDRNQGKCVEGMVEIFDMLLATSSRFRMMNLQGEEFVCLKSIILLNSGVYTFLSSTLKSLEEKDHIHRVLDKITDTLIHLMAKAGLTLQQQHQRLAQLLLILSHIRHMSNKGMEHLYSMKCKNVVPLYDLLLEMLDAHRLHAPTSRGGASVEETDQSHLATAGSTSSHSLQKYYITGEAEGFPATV
Thyrotropin receptor (Homo sapiens), sequence (P16473 whole entry, looked up): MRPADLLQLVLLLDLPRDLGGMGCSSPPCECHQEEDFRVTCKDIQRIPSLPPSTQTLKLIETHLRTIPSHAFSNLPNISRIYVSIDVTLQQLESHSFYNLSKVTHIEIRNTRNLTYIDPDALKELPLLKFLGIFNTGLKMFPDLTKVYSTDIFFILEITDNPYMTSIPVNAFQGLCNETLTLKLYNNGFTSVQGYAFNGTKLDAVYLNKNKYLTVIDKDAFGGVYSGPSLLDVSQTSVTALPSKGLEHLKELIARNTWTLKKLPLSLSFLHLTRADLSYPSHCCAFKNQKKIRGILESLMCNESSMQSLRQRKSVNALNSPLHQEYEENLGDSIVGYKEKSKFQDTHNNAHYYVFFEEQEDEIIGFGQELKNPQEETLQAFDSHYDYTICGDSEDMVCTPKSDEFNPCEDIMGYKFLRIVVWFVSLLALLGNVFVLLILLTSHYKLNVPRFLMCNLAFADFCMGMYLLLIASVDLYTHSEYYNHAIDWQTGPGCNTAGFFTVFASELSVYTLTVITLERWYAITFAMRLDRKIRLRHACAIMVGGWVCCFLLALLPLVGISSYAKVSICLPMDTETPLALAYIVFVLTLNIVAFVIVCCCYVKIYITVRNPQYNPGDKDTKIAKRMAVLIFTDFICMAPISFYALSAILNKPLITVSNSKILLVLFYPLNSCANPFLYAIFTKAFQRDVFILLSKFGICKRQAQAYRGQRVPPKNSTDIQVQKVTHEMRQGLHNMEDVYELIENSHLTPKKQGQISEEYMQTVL
Estrogen receptor beta (Homo sapiens), sequence (Q92731 whole entry, looked up): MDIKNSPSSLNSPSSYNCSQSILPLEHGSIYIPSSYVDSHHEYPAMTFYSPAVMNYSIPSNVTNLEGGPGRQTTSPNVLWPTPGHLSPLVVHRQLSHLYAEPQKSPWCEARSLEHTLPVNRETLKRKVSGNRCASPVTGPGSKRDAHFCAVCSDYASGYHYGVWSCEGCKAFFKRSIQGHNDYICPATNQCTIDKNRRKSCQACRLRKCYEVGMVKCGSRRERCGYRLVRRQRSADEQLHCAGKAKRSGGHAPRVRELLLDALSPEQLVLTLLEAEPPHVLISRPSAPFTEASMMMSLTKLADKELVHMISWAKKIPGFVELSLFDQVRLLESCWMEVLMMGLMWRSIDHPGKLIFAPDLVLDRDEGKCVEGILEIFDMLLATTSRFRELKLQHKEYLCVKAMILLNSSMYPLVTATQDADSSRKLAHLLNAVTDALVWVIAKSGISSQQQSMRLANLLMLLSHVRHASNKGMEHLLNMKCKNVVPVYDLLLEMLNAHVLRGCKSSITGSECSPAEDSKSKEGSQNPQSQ
Thyrotropin-releasing hormone receptor (Homo sapiens), sequence (P34981 whole entry, looked up): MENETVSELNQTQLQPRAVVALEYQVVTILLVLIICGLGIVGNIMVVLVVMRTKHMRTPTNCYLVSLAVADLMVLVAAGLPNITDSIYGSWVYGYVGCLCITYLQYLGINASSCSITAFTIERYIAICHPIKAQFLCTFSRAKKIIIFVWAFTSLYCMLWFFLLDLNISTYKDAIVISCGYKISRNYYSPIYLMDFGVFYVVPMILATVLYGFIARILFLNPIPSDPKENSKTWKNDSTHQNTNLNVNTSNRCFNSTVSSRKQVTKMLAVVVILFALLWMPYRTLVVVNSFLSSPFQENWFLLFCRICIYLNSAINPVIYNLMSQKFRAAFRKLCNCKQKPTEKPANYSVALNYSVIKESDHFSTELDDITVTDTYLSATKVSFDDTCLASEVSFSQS
Androgen receptor (Homo sapiens), sequence (P10275 whole entry, looked up): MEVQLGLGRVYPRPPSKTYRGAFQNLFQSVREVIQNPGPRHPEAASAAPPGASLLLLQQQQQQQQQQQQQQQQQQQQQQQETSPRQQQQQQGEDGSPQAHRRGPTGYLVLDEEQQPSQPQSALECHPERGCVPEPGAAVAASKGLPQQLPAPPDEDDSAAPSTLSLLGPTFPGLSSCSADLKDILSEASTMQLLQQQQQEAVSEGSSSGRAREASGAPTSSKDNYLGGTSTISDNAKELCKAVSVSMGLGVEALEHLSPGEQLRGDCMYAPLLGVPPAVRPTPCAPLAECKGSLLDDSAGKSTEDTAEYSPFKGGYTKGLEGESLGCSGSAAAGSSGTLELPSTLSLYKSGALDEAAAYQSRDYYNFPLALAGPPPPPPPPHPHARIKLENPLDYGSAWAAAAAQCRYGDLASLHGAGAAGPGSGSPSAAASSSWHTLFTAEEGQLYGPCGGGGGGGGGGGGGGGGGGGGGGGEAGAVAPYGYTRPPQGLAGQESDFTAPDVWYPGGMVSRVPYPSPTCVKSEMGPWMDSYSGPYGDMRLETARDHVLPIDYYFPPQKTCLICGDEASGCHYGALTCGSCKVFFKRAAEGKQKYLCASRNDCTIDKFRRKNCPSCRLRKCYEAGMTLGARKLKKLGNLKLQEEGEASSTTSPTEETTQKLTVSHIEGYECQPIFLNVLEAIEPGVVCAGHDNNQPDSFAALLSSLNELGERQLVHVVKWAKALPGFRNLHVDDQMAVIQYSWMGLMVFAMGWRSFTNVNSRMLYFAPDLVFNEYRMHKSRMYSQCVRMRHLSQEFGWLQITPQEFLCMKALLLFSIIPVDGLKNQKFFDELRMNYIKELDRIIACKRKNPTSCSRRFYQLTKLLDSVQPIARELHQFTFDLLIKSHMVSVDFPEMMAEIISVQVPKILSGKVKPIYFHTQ
Progesterone receptor (Homo sapiens), sequence (P06401 whole entry, looked up): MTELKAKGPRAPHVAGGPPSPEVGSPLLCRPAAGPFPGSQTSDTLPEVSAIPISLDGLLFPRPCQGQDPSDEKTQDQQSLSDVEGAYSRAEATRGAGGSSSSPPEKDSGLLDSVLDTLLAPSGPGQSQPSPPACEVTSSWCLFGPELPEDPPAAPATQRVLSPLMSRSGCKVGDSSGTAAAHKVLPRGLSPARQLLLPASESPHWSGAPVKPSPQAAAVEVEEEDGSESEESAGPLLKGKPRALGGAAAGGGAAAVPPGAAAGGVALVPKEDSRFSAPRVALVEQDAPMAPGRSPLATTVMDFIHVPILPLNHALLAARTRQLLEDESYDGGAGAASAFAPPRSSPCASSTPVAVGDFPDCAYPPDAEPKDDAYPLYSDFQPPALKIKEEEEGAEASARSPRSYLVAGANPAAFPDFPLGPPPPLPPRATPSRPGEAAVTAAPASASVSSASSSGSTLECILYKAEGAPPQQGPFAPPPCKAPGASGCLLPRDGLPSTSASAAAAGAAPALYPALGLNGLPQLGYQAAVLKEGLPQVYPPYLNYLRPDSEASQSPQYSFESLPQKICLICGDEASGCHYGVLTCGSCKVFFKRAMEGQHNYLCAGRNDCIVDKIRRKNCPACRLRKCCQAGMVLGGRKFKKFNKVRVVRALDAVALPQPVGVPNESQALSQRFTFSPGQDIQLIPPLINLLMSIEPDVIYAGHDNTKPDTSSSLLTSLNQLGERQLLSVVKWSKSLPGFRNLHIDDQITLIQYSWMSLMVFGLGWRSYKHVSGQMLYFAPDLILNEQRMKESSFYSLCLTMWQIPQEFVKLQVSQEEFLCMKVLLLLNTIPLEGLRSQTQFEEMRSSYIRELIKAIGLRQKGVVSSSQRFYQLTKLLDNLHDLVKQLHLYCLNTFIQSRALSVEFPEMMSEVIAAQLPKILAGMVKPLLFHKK

SMILES	outcome [1]	Potency [2]	Potency [3]	Potency [4]	Potency [5]	Potency [6]	outcome [7]	outcome [8]	Potency [9]	Potency [10]	Potency [11]	Potency [12]	Potency [13]	Potency [14]	outcome [15]	Potency [16]	outcome [17]	Potency [18]	Potency [19]
CN(CCOc1ccc(CC2SC(=O)NC2=O)cc1)c1ccccn1 (stereo not drawn)	inactive	inactive	inactive	inactive	inactive	inactive	inactive	inactive	inactive	inactive	48.3 µM (active) and inactive	inactive	inactive	inactive	inactive				
CCCCNC(N)=O	inactive	inactive	inactive	inactive	inactive				inactive	inactive	inactive	inactive	inactive	inactive	inactive	inactive	inactive		
CC(=O)[C@@]1(O)CC[C@H]2[C@@H]3CCC4=CC(=O)CC[C@]4(C)[C@H]3CC[C@@]21C	inactive	inactive	inactive	inactive	inactive		inactive	inactive	inactive	3.35 µM (active)	inactive	inactive		inactive	inactive		inactive	inactive	
CCC(C)C=O (stereo not drawn)	inactive	4.32 µM (active) and inactive	inactive	inactive	inactive	1.09 µM (active) and inactive	inactive	inactive	inactive	inactive	inactive	inactive	inactive	inactive	inactive		inactive	inactive	
CC1=C(/C=C/C(C)=C/C=C/C(C)=C/CO)C(C)(C)CCC1	inactive	inactive	inactive and 64.4 µM (active)	inactive	inactive	inactive	inactive	inactive	inactive	inactive	inactive	inactive	inactive	inactive	inactive		inactive	inactive	
C=CC(=O)OCCCCCCCC(C)C	inactive	inactive	inactive	inactive	inactive	inactive	inactive	inactive	inactive	inactive	inactive	inactive	inactive	inactive	inactive		inactive	inactive	inactive
CC(C)(C)C(=O)C1C(=O)c2ccccc2C1=O	inactive	inactive		60.5 µM (active)	inactive	inactive	inactive	inactive	60.5 µM (active) and 61.1 µM (active)	inactive	inactive	inactive	inactive	inactive	inactive	inactive		inactive	
OCCOCCOCCOCCO	inactive	inactive	inactive	inactive	inactive	inactive	inactive	inactive	inactive	inactive	inactive	inactive	inactive	inactive	inactive	inactive	inactive	inactive	
C[C@@H]1O[C@@H](OC[C@H]2O[C@@H](Oc3c(-c4ccc(O)c(O)c4)oc4cc(O)cc(O)c4c3=O)[C@H](O)[C@@H](O)[C@@H]2O)[C@H](O)[C@H](O)[C@H]1O	inactive	inactive	inactive	inactive	inactive		inactive	inactive	54.9 µM (active)	inactive	inactive	inactive	inactive	inactive	inactive		inactive		inactive
C=C(C#N)C(=O)OCC	inactive			inactive	inactive		inactive	inactive	inactive	inactive	inactive	inactive	inactive	inactive	inactive		inactive	inactive	
COC(=O)c1ccc(C(=O)OC)cc1	inactive	inactive	inactive	inactive	19.6 µM (active) and inactive	inactive	inactive	inactive	inactive				17.5 µM (active) and inactive	inactive	inactive		inactive	inactive	
CCCCCCC(C)(C)S	inactive	inactive	inactive	inactive	inactive		inactive	inactive	inactive	inactive	inactive	inactive	inactive	inactive	inactive	inactive	inactive	inactive	
C=C(C)C(=O)OCC(CC)(COC(=O)C(=C)C)COC(=O)C(=C)C	inactive			inactive	inactive		inactive	inactive	inactive	inactive	inactive	inactive	inactive	inactive		inactive	inactive	inactive	
CS(=O)(=O)c1ccc([C@@H](O)[C@@H](CO)NC(=O)C(Cl)Cl)cc1	inactive			inactive	inactive	inactive			inactive	inactive	inactive	inactive	inactive	inactive	inactive	inactive		inactive	
C=C1C2CCC(C2)C1(C)C (stereo not drawn)	inactive	inactive	inactive	inactive	inactive	inactive	inactive	inactive	inactive	inactive	inactive	inactive	inactive	inactive	inactive		inactive		
C[C@@H](O)[C@H]1C(=O)N2C(C(=O)O)=C(S[C@@H]3CN[C@H](C(=O)N(C)C)C3)[C@H](C)[C@H]12	inactive	inactive	inactive	inactive	inactive		inactive	inactive	inactive	inactive	inactive	inactive	inactive	inactive	inactive	inactive		inactive	
CCCCC(CC)COC(=O)CCCCCCCC(=O)OCC(CC)CCCC (stereo not drawn)	inactive	inactive	12.2 µM (active) and inactive	8.63 µM (active) and inactive	30.6 µM (active) and inactive		inactive	inactive	inactive	inactive	8.63 µM (active) and inactive		54.5 µM (active) and inactive	inactive	inactive		inactive		
Cc1cc(NS(=O)(=O)c2ccc(N)cc2)no1	inactive	inactive		inactive	inactive		inactive		inactive	inactive	inactive	inactive	inactive	inactive	inactive	inactive		inactive	
CC(C)NCC(O)COc1cccc2ccccc12 (stereo not drawn)	inactive	inactive		inactive	27.6 µM (active)				inactive	inactive	inactive	30.9 µM (active) and 27.3 µM (active)		inactive	inactive	55 µM (active) and 54.5 µM (active)	inactive	inactive	
CS(=O)(=O)Nc1ccc([N+](=O)[O-])cc1Oc1ccccc1	inactive	inactive		26.6 µM (active)	inactive		inactive	inactive	48.6 µM (active) and 26.6 µM (active)	inactive	inactive	inactive	inactive	inactive	inactive	inactive	inactive	inactive	
Oc1ccc2ccccc2c1	inactive			inactive	inactive		inactive	inactive	inactive	inactive	48.6 µM (active)	inactive	inactive	inactive	inactive	inactive		inactive	inactive
O=[N+]([O-])c1cc(N(CCO)CCO)ccc1NCCO	inactive	inactive	inactive	54.4 µM (active) and 30.6 µM (active)	inactive	inactive			34.3 µM (active) and 27.3 µM (active)	inactive	inactive	inactive	inactive	inactive	inactive				inactive
O=C(Cl)c1c(Cl)c(Cl)c(C(=O)Cl)c(Cl)c1Cl	inactive	inactive	inactive	inactive	inactive	inactive			inactive	inactive	inactive	inactive	inactive	inactive	inactive	inactive	inactive		
CC(C)n1c(/C=C/[C@@H](O)C[C@@H](O)CC(=O)O)c(-c2ccc(F)cc2)c2ccccc21	inactive			inactive	15.4 µM (active)				inactive	inactive			770 nM (active)	inactive	inactive		inactive	inactive	
C=C1CC[C@H](O)CC1=C/C=C1\CCC[C@]2(C)[C@@H]([C@H](C)/C=C/[C@H](C)C(C)C)CC[C@@H]12	inactive	inactive		inactive	42.9 µM (active)		inactive	inactive		inactive		inactive	inactive	inactive	inactive	24.1 µM (active) and 30.6 µM (active)			
NCc1cccc(CN)c1	inactive	inactive	inactive		inactive	inactive	inactive	inactive	inactive	inactive	inactive	inactive	inactive	inactive	inactive		inactive		
